# In the supplement of paper PMC11732987, “Enantioselective OTUD7B fragment discovery through chemoproteomics screening and high-throughput optimisation” (Communications Chemistry, 2025):
# A number with no mark means an inactive call.
# How the values were obtained:
# Assay in all cases: log2 ratio of Biotin-Ahx-Ub-VS probe labelling (fragment/DMSO); higher = less target engagement (more negative = stronger competition), active = hit call of the paper (q ≤ 0.05, log2 ratio ≤ -1)
# Settings in all cases: compound concentration: 200 uM; treatment time: 3 h
# USP42 = biological target: T1, USP42 (UniProt Q9H9J4)
# T1 sequence (whole entry): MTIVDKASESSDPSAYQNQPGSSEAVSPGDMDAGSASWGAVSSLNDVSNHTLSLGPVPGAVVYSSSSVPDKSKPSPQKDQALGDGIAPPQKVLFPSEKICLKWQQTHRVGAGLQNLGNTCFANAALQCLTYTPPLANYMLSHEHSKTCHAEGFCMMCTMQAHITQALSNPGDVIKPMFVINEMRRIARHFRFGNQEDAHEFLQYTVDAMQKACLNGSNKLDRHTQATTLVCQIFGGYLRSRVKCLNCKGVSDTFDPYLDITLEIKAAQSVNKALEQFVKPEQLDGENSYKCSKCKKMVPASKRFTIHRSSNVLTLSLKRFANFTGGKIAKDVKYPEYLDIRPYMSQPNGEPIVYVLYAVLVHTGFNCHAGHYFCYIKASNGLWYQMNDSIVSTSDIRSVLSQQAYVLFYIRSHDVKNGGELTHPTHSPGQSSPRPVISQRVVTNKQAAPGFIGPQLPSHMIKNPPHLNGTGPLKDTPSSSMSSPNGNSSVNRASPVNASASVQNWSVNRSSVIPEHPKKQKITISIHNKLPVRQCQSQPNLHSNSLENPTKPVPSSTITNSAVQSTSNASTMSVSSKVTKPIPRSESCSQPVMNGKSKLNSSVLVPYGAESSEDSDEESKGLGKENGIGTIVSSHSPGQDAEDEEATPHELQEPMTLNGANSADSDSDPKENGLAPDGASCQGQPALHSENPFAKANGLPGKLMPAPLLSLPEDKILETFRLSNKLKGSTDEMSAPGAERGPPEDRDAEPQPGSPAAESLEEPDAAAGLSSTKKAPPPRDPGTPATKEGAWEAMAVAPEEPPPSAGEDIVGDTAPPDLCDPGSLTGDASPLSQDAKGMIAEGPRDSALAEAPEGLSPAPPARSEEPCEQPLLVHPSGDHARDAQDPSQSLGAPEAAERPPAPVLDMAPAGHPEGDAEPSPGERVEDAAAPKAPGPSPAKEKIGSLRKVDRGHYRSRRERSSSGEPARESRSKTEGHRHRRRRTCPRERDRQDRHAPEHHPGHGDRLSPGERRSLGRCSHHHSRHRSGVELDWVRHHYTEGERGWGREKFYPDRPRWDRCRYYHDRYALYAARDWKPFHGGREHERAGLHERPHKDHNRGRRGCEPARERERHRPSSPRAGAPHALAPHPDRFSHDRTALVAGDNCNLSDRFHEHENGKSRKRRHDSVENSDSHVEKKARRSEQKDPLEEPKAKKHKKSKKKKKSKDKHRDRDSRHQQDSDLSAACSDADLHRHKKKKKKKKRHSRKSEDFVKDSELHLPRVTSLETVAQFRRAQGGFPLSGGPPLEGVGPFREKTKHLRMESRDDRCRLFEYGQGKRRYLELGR
# Procedure, shortened: (§1)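 HEK293T lysate (495 µg per sample, in Tris/CHAPS/IGEPAL buffer with protease inhibitors) was treated in triplicate with fragment at 200 µM or with DMSO for 3 h. It was then treated with Biotin-Ahx-Ub-VS (0.5 µM final) for 1 h. Labelled DUBs were NeutrAvidin-enriched, digested with LysC and trypsin, and run by diaPASEF LC-MS/MS. Spectronaut label-free quantities were global-median-normalised. Values are average log2 ratios fragment/DMSO by unpaired t-test, using proteins with ≥2 unique peptides.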
# USP46 = USP46 (UniProt P62068)
# USP46, sequence (P62068 whole entry): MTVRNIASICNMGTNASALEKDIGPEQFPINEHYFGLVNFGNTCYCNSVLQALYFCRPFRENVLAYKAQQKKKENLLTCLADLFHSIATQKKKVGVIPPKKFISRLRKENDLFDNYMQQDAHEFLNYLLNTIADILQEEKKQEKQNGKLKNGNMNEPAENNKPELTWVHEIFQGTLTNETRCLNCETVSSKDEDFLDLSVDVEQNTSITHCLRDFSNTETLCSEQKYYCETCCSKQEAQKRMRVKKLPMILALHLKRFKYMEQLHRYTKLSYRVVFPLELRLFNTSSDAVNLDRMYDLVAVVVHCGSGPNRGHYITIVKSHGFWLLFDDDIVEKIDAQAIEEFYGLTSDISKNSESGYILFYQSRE
# Procedure, shortened: as §1
# USP47 = biological target: T2, USP47 (UniProt Q96K76)
# T2 sequence (whole entry): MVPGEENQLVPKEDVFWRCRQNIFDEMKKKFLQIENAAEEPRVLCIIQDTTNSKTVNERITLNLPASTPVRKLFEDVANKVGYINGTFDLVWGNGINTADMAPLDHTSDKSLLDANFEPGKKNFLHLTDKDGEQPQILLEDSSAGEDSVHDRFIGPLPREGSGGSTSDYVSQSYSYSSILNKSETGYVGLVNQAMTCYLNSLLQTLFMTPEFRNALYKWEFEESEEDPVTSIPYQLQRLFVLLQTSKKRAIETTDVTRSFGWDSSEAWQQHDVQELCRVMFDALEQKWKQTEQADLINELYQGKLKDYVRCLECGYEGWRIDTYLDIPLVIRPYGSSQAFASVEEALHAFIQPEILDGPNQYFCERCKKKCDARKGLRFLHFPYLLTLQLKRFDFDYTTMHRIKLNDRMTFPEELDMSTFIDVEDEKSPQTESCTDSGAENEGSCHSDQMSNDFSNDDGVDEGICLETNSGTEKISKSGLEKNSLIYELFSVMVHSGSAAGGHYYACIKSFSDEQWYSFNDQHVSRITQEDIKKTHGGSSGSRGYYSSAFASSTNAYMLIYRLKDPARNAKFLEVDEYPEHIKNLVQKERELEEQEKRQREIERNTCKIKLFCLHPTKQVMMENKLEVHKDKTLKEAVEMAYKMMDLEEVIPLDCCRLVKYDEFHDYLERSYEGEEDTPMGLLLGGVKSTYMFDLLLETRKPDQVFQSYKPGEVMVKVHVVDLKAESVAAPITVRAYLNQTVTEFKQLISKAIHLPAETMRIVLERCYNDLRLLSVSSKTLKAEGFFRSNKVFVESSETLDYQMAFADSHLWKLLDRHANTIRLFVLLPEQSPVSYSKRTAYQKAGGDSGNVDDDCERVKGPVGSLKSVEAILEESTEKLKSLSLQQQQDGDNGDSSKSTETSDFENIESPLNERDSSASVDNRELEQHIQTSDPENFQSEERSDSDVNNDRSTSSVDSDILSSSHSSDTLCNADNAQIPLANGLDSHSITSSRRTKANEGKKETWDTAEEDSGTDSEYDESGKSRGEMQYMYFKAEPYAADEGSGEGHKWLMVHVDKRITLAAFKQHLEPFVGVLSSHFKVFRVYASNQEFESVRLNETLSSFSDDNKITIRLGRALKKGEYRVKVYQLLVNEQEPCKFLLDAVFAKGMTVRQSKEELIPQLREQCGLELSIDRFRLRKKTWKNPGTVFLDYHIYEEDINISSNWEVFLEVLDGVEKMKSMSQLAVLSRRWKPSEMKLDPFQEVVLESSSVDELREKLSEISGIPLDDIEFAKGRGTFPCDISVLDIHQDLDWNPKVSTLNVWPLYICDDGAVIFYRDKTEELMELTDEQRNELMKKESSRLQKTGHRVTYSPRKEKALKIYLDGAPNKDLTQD
# Procedure, shortened: as §1
# USP48 = biological target: T3, USP48 (UniProt Q86UV5)
# T3 sequence (whole entry): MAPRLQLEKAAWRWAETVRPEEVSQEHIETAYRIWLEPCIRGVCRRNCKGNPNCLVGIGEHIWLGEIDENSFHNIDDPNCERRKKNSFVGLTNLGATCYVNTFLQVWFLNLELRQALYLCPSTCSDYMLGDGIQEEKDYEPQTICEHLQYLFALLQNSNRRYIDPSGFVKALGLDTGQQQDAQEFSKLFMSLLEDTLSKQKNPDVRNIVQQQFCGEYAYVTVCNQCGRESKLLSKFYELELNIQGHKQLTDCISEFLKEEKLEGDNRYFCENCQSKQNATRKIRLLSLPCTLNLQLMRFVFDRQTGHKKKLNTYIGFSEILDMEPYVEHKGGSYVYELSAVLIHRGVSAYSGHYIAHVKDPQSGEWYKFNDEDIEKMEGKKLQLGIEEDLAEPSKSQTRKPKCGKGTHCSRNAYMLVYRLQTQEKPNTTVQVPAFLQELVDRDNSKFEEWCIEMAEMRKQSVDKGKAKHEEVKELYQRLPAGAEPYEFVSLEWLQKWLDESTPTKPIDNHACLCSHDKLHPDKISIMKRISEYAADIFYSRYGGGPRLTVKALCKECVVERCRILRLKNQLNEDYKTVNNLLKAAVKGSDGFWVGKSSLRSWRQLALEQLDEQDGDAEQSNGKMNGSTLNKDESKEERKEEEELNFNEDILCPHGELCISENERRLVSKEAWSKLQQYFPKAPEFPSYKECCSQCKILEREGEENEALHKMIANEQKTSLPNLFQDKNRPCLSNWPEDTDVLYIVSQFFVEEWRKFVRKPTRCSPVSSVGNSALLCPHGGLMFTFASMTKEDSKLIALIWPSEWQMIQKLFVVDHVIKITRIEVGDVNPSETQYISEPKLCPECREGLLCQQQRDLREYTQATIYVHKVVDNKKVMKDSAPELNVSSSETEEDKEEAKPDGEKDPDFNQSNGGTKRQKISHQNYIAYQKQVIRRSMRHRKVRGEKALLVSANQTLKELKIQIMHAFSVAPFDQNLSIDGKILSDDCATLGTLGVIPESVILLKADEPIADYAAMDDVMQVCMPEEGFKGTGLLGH
# Procedure, shortened: as §1
# USP5 = biological target: T4, USP5 (UniProt P45974)
# T4 sequence (whole entry): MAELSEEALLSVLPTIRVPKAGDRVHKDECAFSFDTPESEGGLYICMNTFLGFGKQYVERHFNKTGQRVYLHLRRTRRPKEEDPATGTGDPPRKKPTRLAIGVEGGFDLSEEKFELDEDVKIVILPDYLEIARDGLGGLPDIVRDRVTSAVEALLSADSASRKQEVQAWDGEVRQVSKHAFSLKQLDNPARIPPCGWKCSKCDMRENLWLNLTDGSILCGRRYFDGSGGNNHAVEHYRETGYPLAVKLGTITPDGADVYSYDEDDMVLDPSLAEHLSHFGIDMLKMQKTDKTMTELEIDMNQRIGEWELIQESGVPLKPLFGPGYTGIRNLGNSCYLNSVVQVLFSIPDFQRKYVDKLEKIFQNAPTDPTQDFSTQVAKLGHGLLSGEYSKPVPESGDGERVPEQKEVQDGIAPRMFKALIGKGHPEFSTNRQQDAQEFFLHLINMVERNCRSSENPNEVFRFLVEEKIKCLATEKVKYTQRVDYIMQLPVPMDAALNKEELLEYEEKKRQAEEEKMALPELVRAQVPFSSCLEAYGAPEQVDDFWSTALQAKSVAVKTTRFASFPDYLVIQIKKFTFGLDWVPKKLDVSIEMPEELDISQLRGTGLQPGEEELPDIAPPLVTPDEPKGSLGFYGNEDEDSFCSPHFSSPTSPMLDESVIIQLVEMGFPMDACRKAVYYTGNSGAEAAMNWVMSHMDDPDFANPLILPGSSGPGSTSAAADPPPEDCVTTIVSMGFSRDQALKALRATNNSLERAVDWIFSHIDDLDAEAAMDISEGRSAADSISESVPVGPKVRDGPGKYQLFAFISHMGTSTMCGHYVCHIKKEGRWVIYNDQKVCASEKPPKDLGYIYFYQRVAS
# Procedure, shortened: as §1
# USP54 = USP54 (UniProt Q70EL1)
# USP54, sequence (Q70EL1 whole entry): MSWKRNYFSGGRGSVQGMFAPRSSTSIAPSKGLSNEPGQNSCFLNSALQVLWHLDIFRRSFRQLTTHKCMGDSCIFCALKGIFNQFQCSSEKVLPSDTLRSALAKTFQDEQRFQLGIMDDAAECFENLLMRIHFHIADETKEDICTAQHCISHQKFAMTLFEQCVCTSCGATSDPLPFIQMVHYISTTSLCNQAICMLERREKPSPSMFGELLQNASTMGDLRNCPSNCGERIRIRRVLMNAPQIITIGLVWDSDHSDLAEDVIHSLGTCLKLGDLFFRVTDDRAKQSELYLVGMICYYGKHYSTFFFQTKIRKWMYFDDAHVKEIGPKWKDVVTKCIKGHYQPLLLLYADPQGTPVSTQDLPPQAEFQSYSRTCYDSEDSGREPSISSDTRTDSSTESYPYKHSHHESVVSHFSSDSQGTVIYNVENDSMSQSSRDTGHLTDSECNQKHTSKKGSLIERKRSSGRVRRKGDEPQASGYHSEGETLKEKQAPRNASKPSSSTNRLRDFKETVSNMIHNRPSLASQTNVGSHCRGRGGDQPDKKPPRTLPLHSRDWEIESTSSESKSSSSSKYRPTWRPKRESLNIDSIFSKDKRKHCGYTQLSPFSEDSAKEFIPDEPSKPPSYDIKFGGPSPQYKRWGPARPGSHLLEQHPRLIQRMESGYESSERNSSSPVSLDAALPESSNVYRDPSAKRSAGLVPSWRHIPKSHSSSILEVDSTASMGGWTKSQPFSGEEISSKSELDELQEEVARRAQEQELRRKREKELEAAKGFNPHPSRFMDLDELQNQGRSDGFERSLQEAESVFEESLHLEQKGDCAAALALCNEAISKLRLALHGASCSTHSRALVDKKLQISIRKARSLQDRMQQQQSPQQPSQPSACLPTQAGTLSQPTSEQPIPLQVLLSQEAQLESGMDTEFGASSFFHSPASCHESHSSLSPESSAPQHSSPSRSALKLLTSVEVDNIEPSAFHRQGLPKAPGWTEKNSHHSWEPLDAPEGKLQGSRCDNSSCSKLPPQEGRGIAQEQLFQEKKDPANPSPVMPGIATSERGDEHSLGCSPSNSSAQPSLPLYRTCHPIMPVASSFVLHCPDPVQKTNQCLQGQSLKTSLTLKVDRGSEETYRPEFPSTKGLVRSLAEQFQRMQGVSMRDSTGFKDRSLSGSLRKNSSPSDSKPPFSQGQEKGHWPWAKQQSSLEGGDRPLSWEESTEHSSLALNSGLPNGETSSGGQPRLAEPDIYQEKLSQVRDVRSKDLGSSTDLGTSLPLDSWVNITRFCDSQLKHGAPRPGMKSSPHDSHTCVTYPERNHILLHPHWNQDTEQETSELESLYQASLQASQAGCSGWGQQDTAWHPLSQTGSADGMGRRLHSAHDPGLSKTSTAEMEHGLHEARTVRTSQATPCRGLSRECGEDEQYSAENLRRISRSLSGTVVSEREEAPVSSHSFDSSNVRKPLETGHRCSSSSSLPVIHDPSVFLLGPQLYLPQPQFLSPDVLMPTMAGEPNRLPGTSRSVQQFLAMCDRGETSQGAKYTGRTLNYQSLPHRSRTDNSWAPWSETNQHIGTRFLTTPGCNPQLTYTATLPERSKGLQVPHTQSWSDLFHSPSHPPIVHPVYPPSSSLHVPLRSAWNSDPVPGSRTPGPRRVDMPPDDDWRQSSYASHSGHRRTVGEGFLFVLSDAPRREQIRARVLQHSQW
# Procedure, shortened: as §1
# USP7 = USP7 (UniProt Q93009)
# USP7, sequence (Q93009 whole entry, looked up): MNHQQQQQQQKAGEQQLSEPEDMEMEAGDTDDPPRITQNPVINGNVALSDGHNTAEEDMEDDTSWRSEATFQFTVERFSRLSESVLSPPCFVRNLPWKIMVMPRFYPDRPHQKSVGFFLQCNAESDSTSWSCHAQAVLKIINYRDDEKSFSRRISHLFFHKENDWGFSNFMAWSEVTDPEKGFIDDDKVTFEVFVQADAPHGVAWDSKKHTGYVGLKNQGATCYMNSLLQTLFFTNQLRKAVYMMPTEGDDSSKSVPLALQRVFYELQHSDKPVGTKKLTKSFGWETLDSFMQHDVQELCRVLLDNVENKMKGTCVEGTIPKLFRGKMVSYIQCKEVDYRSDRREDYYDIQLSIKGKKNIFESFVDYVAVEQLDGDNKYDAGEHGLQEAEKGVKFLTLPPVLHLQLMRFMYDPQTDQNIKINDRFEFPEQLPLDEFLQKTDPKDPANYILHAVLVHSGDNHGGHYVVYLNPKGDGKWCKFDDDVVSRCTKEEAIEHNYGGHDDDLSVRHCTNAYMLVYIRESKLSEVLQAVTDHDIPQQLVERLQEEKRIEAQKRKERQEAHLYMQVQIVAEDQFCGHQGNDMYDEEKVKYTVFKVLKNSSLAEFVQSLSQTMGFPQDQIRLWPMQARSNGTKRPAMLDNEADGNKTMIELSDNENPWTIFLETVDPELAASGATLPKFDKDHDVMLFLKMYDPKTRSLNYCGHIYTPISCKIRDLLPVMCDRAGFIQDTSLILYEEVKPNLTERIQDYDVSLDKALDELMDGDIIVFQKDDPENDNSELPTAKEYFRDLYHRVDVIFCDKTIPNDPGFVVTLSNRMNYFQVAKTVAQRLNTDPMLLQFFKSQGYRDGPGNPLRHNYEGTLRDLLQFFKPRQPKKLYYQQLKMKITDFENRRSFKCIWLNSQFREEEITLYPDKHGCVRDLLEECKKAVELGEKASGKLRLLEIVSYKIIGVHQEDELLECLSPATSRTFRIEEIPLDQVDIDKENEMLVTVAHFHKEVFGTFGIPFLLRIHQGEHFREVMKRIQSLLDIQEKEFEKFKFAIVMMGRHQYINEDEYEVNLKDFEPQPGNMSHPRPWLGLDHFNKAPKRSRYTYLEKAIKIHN
# Procedure, shortened: as §1
# USP8 = biological target: T5, USP8 (UniProt P40818)
# T5 sequence (whole entry): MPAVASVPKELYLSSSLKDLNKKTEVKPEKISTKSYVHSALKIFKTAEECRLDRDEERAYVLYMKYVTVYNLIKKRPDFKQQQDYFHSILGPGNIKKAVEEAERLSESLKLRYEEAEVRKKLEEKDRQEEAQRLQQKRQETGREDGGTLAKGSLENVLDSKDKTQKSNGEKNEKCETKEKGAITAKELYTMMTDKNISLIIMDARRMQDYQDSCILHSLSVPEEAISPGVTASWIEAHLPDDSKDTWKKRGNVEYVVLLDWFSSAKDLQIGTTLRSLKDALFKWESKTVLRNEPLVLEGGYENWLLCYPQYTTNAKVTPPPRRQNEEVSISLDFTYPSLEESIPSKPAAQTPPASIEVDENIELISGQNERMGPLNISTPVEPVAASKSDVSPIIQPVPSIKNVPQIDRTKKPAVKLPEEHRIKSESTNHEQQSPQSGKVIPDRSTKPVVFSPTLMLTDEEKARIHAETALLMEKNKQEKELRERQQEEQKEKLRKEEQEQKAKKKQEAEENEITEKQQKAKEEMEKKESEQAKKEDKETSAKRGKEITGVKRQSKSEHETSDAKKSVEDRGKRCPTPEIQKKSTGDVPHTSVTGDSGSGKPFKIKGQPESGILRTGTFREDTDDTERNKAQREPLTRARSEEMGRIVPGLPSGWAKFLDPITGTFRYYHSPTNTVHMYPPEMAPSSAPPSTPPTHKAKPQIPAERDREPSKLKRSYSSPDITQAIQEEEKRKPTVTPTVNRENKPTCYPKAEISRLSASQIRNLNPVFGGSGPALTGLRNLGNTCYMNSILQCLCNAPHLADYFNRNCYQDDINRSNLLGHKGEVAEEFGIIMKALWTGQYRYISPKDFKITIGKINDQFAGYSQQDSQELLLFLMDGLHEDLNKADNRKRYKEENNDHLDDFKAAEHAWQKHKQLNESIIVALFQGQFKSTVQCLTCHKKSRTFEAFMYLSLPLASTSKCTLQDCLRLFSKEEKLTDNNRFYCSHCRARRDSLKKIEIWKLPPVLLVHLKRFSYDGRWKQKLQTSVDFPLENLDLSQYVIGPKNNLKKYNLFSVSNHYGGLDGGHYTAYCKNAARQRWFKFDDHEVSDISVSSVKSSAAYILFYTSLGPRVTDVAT
# Procedure, shortened: as §1
smiles,measurement,setting,value
N#Cc1ccccc1N1CCN(C(=O)CCl)CC1,log2 ratio of Biotin-Ahx-Ub-VS probe labelling,USP42,0.456
same,log2 ratio of Biotin-Ahx-Ub-VS probe labelling,USP46,-0.871
same,log2 ratio of Biotin-Ahx-Ub-VS probe labelling,USP47,-0.514
same,log2 ratio of Biotin-Ahx-Ub-VS probe labelling,USP48,-1.04
same,log2 ratio of Biotin-Ahx-Ub-VS probe labelling,USP5,-0.123
same,log2 ratio of Biotin-Ahx-Ub-VS probe labelling,USP54,1.03
same,log2 ratio of Biotin-Ahx-Ub-VS probe labelling,USP7,-1.73 (active)
same,log2 ratio of Biotin-Ahx-Ub-VS probe labelling,USP8,-0.729
